# Laboratory results from PubChem BioAssay.
# Active and inactive are the calls of the source. Unless noted, the rule behind the calls is not given here.
# What was measured:
# [1] = resazurin metabolic signal in HepG2 cells – cell-based, resazurin fluorescence, 24 h, PK04 Diversity Set, profiling panel (AID 1172); settings: HepG2 viability, higher = more signal
# [2] = budding yeast growth changes without added modifier – OD600, strain BY4716, 24 h, basal condition, primary screen (AID 1173); settings: S. cerevisiae BY4716 growth, OD600, 24 h; higher = more signal, called active from +8 up or from −8 down
# [3] = viability profiling in MM1S myeloma cells – cell-based, resazurin fluorescence, basal, 24 h, PK04 Diversity Set, profiling panel (AID 1174); settings: higher = more signal, called active from +8 up or from −8 down;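 note: MM1S multiple myeloma cell line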
# [4] = target: Dihydroorotate dehydrogenase (quinone), mitochondrial (Plasmodium falciparum (isolate 3D7)) (UniProt Q08210); experiment: inhibition of P. falciparum DHODH – biochemical, C-terminal His tag, absorbance 600 nm, primary screen (AID 1175); settings: PfDHODH enzyme, DCIP absorbance 600 nm; higher = more signal, called active from +8 up or from −8 down;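 note: recombinant parasite enzyme with a five histidine tag at its C terminus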
# Chain of Dihydroorotate dehydrogenase (quinone), mitochondrial (Plasmodium falciparum (isolate 3D7)) (Q08210 whole entry, looked up): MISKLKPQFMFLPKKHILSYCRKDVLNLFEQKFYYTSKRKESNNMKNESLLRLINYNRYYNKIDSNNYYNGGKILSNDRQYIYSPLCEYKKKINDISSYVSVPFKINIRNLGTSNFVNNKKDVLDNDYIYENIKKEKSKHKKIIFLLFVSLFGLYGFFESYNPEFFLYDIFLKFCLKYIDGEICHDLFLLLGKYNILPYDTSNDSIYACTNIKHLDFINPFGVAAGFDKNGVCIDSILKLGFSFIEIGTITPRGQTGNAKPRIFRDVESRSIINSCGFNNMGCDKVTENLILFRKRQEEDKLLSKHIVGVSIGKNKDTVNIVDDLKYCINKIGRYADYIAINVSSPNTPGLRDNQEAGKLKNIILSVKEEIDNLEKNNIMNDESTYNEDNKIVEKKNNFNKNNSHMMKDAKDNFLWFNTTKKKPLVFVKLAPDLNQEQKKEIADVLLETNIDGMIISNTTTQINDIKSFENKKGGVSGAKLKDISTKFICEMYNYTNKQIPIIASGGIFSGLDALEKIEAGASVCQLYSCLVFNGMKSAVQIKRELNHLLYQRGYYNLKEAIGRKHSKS
# [5] = inhibition of PAO1 biofilm formation – strain PAO1, LB-PBS medium, absorbance 600 nm, primary screen (AID 1176); settings: P. aeruginosa PAO1 growth/biofilm, A600, 12 h; higher = more signal
# [6] = growth modulation of vineyard yeast isolate – strain RM11-1a, OD600, basal, 24 h, primary screen (AID 1177);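 note: cultures grown under basal conditions with no added stressor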; settings: S. cerevisiae RM11-1a growth, OD600, 24 h; higher = more signal, called active from +8 up or from −8 down
# [7] = growth of efflux-deficient E. coli DRC39 – strain DRC39, OD650, 24 h, E. coli filamentation inducers, primary screen (AID 1178);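 note: growth measured as culture turbidity by optical density at 650 nm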; settings: E. coli DRC39 acrAB, higher = more signal, called active from +8 up or from −8 down
# [8] = growth of efflux-deficient E. coli DRC39 – strain DRC39, OD650, 48 h, E. coli filamentation inducers, primary screen (AID 1179);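 note: screen aims at cell division blockers that make cells filament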; settings: E. coli DRC39 delta-acrAB growth, higher = more signal, called active from +8 up or from −8 down
# [9] = viability profiling in RPMI8226 myeloma cells – cell-based, resazurin fluorescence, basal, 24 h, PK04 Diversity Set, profiling panel (AID 1180); settings: higher = more signal;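 note: RPMI8826 multiple myeloma cell line at 5000 cells per well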
# [10] = target: E3 ubiquitin-protein ligase XIAP (Homo sapiens) (UniProt P98170); experiment: small molecules binding XIAP protein – biophysical, small-molecule microarray, fluorescence 635 nm, primary screen (AID 1181); settings: higher = more signal;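 note: score merges 667 nm emission and signal to noise over triplicate slides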
# Chain of E3 ubiquitin-protein ligase XIAP (Homo sapiens) (P98170 whole entry, looked up, the tested form may be a part): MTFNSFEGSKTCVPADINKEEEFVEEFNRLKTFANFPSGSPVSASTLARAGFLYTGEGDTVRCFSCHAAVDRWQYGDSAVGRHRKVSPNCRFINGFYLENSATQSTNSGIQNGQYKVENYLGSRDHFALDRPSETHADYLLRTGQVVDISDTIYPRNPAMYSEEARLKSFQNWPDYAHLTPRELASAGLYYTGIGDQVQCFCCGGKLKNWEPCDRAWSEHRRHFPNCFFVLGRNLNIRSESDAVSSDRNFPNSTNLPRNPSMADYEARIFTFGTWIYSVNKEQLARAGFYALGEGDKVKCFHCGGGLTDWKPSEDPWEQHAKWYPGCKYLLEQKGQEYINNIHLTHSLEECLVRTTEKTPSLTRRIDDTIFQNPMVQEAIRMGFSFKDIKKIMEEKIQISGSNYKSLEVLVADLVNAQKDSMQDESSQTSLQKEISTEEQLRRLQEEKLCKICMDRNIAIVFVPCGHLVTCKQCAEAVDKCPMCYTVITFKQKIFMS
# [11] = system: XIP peptide (Xip251-270) binding; experiment: XIP fragment 251-270 binding compounds – biochemical, small-molecule microarray, fluorescence 635/667 nm, 0.1 µg/mL protein, primary screen (AID 1182); settings: fluorescent protein binding, 635 nm, higher = more signal, called active from +8 up or from −8 down
# [12] = system: XIP peptide (Xip251-270); experiment: compounds binding XIP fragment 251-270 – biochemical, small-molecule microarray, fluorescence 635/667 nm, 0.5 µg/mL protein, primary screen (AID 1183); settings: fluorescence 635 nm, higher = more signal
# [13] = blood-stage malaria parasite viability loss – strain 3D7, DAPI fluorescence, 100 nL, primary screen (AID 1184);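 note: parasites grown inside human red blood cells in medium with human serum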; settings: P. falciparum 3D7 growth, 3 d, higher = more signal
# [14] = target: Homeobox protein Hox-A13 (Mus musculus) (UniProt Q62424); experiment: disruptors of Hoxa13 oligonucleotide interaction – biochemical, fluorescence polarization, labeled oligonucleotide, primary screen (AID 1185); settings: Hoxa13:DNA binding, 15 min, higher = more signal, called active from +8 up or from −8 down
# Chain of Homeobox protein Hox-A13 (Mus musculus) (Q62424 whole entry, looked up): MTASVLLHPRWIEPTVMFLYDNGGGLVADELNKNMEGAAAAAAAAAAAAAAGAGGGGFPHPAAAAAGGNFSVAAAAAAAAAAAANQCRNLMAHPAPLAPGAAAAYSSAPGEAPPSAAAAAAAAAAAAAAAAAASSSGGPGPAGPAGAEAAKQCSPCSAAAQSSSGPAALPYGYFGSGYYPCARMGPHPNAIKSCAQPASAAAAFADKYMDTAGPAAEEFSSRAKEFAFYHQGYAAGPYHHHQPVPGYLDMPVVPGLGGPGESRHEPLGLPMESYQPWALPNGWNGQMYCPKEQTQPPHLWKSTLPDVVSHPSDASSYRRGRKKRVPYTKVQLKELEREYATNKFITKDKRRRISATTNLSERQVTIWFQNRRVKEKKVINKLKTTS
# [15] = blockers of DNA damage checkpoint Chk1 activation – imaging, HeLa, hydroxyurea, phospho-Chk1 antibody, percent positive cells, primary screen (AID 1186); settings: hydroxyurea-induced phospho-Chk1 immunofluorescence imaging, higher = more signal
# [16] = blockers of DNA damage checkpoint Chk1 activation – imaging, HeLa, hydroxyurea, phospho-Chk1 nuclear intensity, primary screen (AID 1187); settings: hydroxyurea-induced phospho-Chk1 immunofluorescence imaging, higher = more signal
Compound,z-score [1],z-score [2],z-score [3],composite z-score [4],z-score [5],z-score [6],z-score [7],z-score [8],z-score [9],composite z-score [10],composite z-score [11],composite z-score [12],z-score [13],z-score [14],z-score [15],z-score [16]
CC(C)C(O)C1C=CC2C(=O)N(C)C(=O)C2N1N1CCCCC1 (stereo not drawn),-0.401,0.717 (inactive),-0.82 (inactive),-0.0607 (inactive),0.916 (inactive),0.0471 (inactive),-0.754 (inactive),-0.837 (inactive),-0.323,-0.0448,-0.335 (inactive),0.855,0.998,-4.51 (inactive),0.604 (inactive),0.171 (inactive)
COc1cc(CO)cc(I)c1O[C@H]1C=C(C(=O)NCCO)C[C@@H](N(CCc2cccc(F)c2)C(=O)CCC2CCCC2)[C@@H]1O,-1.69,-9.37 (active),-3.26 (inactive),-0.459 (inactive),1.99 (inactive),1.99 (inactive),-0.0338 (inactive),-0.177 (inactive),-4.07,0.29,0.131 (inactive),0.65,-2.18,-6.89 (inactive),0.624 (inactive),0.824 (inactive)
C=CC[C@@]1(C(=O)NCCN2CCOCC2)N=C(c2ccc(OCCCO)cc2)O[C@@H]1c1ccccc1CN=[N+]=[N-],-0.0014,-1.4 (inactive),0.331 (inactive),0.45 (inactive),0.466 (inactive),-0.425 (inactive),0.677 (inactive),-0.498 (inactive),-0.354,0.272,1.21 (inactive),0.818,-2.13,-1.05 (inactive),-0.336 (inactive),-0.254 (inactive)
CO[C@H]1O[C@H](CO)[C@@H](OC(=O)Nc2ccccc2-c2ccccc2)[C@H](OC(=O)Nc2ccccc2-c2ccccc2)[C@H]1OC(=O)Nc1ccccc1-c1ccccc1,-1.04,1.95 (inactive),-1.6 (inactive),-0.236 (inactive),1.45 (inactive),4.43 (inactive),0.494 (inactive),-0.0039 (inactive),-1.6,1.26,0.0163 (inactive),0.861,-1.06,-2.05 (inactive),-0.0075 (inactive),0.618 (inactive)
C=CCC(OC(C)=O)[C@@H]1[C@@H](N(Cc2cc3ccccc3o2)C(=O)c2cccc3ccccc23)c2cc(OCCCO)ccc2N1C(=O)Cc1ccc(OC)cc1 (stereo partly drawn),-1.29,-0.149 (inactive),-1.17 (inactive),0.507 (inactive),-0.334 (inactive),0.196 (inactive),-0.386 (inactive),-0.725 (inactive),-1.17,0.211,0.1 (inactive),-0.208,-2.37,-3.31 (inactive),0.821 (inactive),0.775 (inactive)
[N-]=[N+]=NCc1ccccc1C[C@]1(C(=O)NCc2ccccc2)COC(c2ccc(OCCCO)cc2)=N1,-1.89,1.55 (inactive),-5.64 (inactive),1.1 (inactive),0.385 (inactive),3.06 (inactive),1.45 (inactive),0.376 (inactive),-4.15,0.488,0.395 (inactive),0.689,-2.45,-6.24 (inactive),-0.403 (inactive),-0.737 (inactive)
COc1ccc([Si](C)(C)[C@H]2[C@H](CC(=O)N3Cc4ccccc4C[C@H]3CO)O[C@@]3(C(=O)N(Cc4cccc(I)c4)c4ccccc43)[C@@H]2C)cc1,-0.779,-1.08 (inactive),-2.22 (inactive),-1.01 (inactive),1.13 (inactive),1.55 (inactive),0.517 (inactive),-0.152 (inactive),-1.59,-0.157,-0.276 (inactive),0.287,-2.37,-2.66 (inactive),-1.22 (inactive),-0.541 (inactive)
CS(=O)(=O)CCOC(=O)C1=CC(c2ccc(CO)cc2)=CC(c2cccs2)N(Cc2cccc(OC(F)(F)F)c2)C=C1C(=O)OCCS(C)(=O)=O (stereo not drawn),-0.534,-4.14 (inactive),-2.98 (inactive),-1.08 (inactive),0.907 (inactive),0.267 (inactive),-2.93 (inactive),-3.3 (inactive),-1.32,-0.22,0.276 (inactive),0.514,-2.5,-4.18 (inactive),0.552 (inactive),0.377 (inactive)
C=CCN1Cc2ccccc2C[C@@]2(COC(c3ccc(OCCCO)cc3)=N2)C1=O,0.344,-2.27 (inactive),-8.12 (active),-0.993 (inactive),-0.127 (inactive),1.04 (inactive),1.32 (inactive),1.14 (inactive),-4.61,0.236,0.415 (inactive),0.793,-1.85,-3.96 (inactive),-0.221 (inactive),-0.208 (inactive)
CC[C@@H]1C=C(C(=O)O)[C@H](c2ccc(C(C)C)cc2)N1S(=O)(=O)c1ccc(C)cc1,-0.892,-1.01 (inactive),-0.725 (inactive),-0.976 (inactive),0.16 (inactive),-1.27 (inactive),-0.862 (inactive),0.133 (inactive),-2.23,0.198,0.719 (inactive),0.924,-0.646,-5.17 (inactive),0.122 (inactive),-0.118 (inactive)
NC(=O)[C@]1(Cc2ccccc2)N=C(c2ccc(OCCCO)cc2)O[C@@H]1c1ccccc1,-0.3,-1.06 (inactive),-1.02 (inactive),0.417 (inactive),0.246 (inactive),0.569 (inactive),0.0671 (inactive),-1.24 (inactive),-0.189,0.16,-0.0696 (inactive),0.0178,-2.04,-5.25 (inactive),-0.0614 (inactive),-0.209 (inactive)
COc1ccc([Si](C)(C)[C@@H]2[C@@H](CC(=O)N3Cc4ccccc4C[C@H]3CO)O[C@]3(C(=O)N(Cc4cccc(N5C(=O)COc6ccccc65)c4)c4ccccc43)[C@H]2C)cc1,0.645,-1.17 (inactive),-1.84 (inactive),-1.32 (inactive),1.92 (inactive),1.39 (inactive),1.53 (inactive),1.53 (inactive),-0.748,0.188,1.16 (inactive),0.778,-2.79,-0.616 (inactive),-0.635 (inactive),-0.0275 (inactive)
C=CCC(OC(C)=O)[C@@H]1[C@@H](N(Cc2ccc(-c3cccc(C(F)(F)F)c3)o2)C(=O)Cc2ccc(OC)cc2)c2cc(OCCCO)ccc2N1C(=O)Cc1ccc(OC)cc1 (stereo partly drawn),-0.0596,-1.2 (inactive),1.08 (inactive),-1.49 (inactive),0.125 (inactive),-1.08 (inactive),1.49 (inactive),0.814 (inactive),0.695,-0.0879,-0.343 (inactive),0.278,-2.23,-3.42 (inactive),-0.186 (inactive),-0.0407 (inactive)
COCCOC(=O)N1C(=O)[C@@]2(c3cc(C#Cc4ccc(OC)cc4)ccc31)[C@H](C(N)=O)[C@H]1C(=O)O[C@H](c3ccccc3)[C@H](c3ccccc3)N1[C@@H]2c1ccc(O)cc1,-0.0716,-0.823 (inactive),0.277 (inactive),-0.265 (inactive),0.886 (inactive),-0.0047 (inactive),-0.102 (inactive),0.236 (inactive),-0.394,0.0849,-0.0197 (inactive),0.0645,-1.69,2.03 (inactive),-0.0863 (inactive),0.243 (inactive)
COc1ccc(C#Cc2ccc3c(c2)[C@]2(C(=O)N3)[C@H](c3ccc(OCCO)cc3)N3[C@H](c4ccccc4)[C@H](c4ccccc4)OC(=O)[C@H]3[C@@H]2C(=O)Nc2nc3ccccc3s2)cc1,0.534,0.436 (inactive),0.217 (inactive),-3.02 (inactive),3.64 (inactive),1.55 (inactive),0.528 (inactive),1.25 (inactive),0.174,0.75,0.353 (inactive),0.522,-1.3,3.34 (inactive),0.141 (inactive),0.315 (inactive)
[N-]=[N+]=NCc1ccccc1[C@@H]1OC(c2ccc(OCCCO)cc2)=N[C@]1(Cc1ccccc1)C(=O)O,1.18,-3.03 (inactive),0.615 (inactive),-0.101 (inactive),0.466 (inactive),0.703 (inactive),0.305 (inactive),-0.108 (inactive),0.469,-0.0731,0.078 (inactive),0.859,0.615,-4.89 (inactive),0.412 (inactive),0.595 (inactive)
C=C(CCCC)/C(=C/C[C@H](OC(C)=O)c1ccc(CO)o1)c1cc(C(=O)OC)ccc1OC,-0.577,-0.31 (inactive),-0.871 (inactive),-2.01 (inactive),0.0842 (inactive),0.0837 (inactive),-0.729 (inactive),-0.776 (inactive),-0.641,-0.322,0.485 (inactive),0.73,-1.52,-4.44 (inactive),-0.92 (inactive),-0.469 (inactive)
C=CCC(OC(C)=O)[C@@H]1[C@@H](N(Cc2ccc(-c3ccccc3)cc2)C(=O)c2ccc(C)cc2)c2cc(OCCCO)ccc2N1C(=O)c1ccc2ccccc2n1 (stereo partly drawn),1.53,-0.769 (inactive),1.3 (inactive),-0.772 (inactive),0.833 (inactive),-1.99 (inactive),2.06 (inactive),1.82 (inactive),0.924,-0.0663,-0.218 (inactive),-0.876,-0.62,-1.29 (inactive),-0.641 (inactive),-0.346 (inactive)
